From the antibiotic and cytotoxicity screens of Wong et al. (2023) come the findings set out here.

Screen size: about 39,000 compounds; about 3,300 (8.5%) were called active. The entries come from a sample that favours actives as a whole.

This test has as its system HepG2. In words: cytotoxicity call (relative viability < 0.9). The conditions noted are these: 10 µM.
`C[C@@H]1CCCCO[C@@H](CN(C)Cc2ccc(Cl)c(Cl)c2)[C@H](C)CN([C@H](C)CO)C(=O)c2cc(NC(=O)c3ccccc3)ccc2O1`: the cytotoxicity call was “inactive”.
Take `COc1ccc(NC(=O)Nc2ccc3c(c2)C(=O)N([C@H](C)CO)C[C@@H](C)[C@H](CN(C)S(=O)(=O)c2ccc(C)cc2)OCCCC[C@@H](C)O3)cc1`: the cytotoxicity call is “inactive”.
As to `C[C@H]1CN([C@@H](C)CO)C(=O)c2cccc(NS(=O)(=O)c3ccc(F)cc3)c2O[C@H]1CN(C)Cc1ccncc1`, the cytotoxicity call was “inactive”.
For the compound `COc1ccc(S(=O)(=O)N(C)C[C@@H]2Oc3c(NC(=O)Nc4cccc5ccccc45)cccc3C(=O)N([C@H](C)CO)C[C@@H]2C)cc1`, the cytotoxicity call is “inactive”.
For `COc1ccc(NC(=O)[C@@H]2[C@H](c3ccc(C)cc3)CC(=O)N2C(=O)OCc2ccccc2)c2ncccc12`, the cytotoxicity call was “inactive”.
On to `C[C@@H]1CCCCO[C@@H](CN(C)CC2CC2)[C@@H](C)CN([C@H](C)CO)C(=O)c2cc(NC(=O)Nc3ccc(C(F)(F)F)cc3)ccc2O1`, for which the cytotoxicity call is “active”.
`O=C(O)[C@H]1C[C@H](O)CN1Cc1ccccc1`: the cytotoxicity call is “inactive”.
Consider `C[C@H]1CN([C@@H](C)CO)C(=O)c2cc(NS(=O)(=O)c3cn(C)cn3)ccc2O[C@@H]1CN(C)S(=O)(=O)c1ccc(F)cc1`, for which the cytotoxicity call is “inactive”.
As for `FC(F)(F)c1ccccc1-c1ncc(-c2ccccc2)o1`, the entry is “inactive”.
As for `Nc1ccc([C@@H](O)[C@@H](O)CO)cc1`, the entry is “inactive”; as for `O=C(C[C@H]1CC[C@@H]2[C@H](COC[C@H](O)CN2S(=O)(=O)c2ccccc2)O1)NCCN1CCCCC1`, “inactive”; as for `Cc1noc(C)c1S(=O)(=O)Nc1ccc2c(c1)C(=O)N([C@@H](C)CO)C[C@@H](C)[C@H](CN(C)C(=O)Nc1ccc(C(F)(F)F)cc1)OCCCC[C@H](C)O2`, “inactive”.
On to `O=C(Cc1nn[nH]n1)NS(=O)(=O)c1ccccc1`, for which the cytotoxicity call was “inactive”.
Take `O=C(C[C@@H]1C=C[C@@H](NC(=O)c2cccnc2)[C@@H](CO)O1)NCCN1CCCCC1`: the cytotoxicity call is “inactive”.
On to `O=c1oc2ccccc2c(O)c1Cc1c(O)c2ccccc2oc1=O`, for which the cytotoxicity call was “inactive”.
On to `O=C(O)CC(O)(CC(=O)O)C(=O)O` [listing 1 of 2 here], for which the cytotoxicity call was “inactive”.
Regarding `COc1ccc(CN(C)C[C@H]2OCCCC[C@@H](C)Oc3ccc(NC(=O)Nc4cccc5ccccc45)cc3C(=O)N([C@@H](C)CO)C[C@H]2C)cc1`, the cytotoxicity call is “active”.
In the case of `C[C@@H]1CN([C@H](C)CO)C(=O)c2cccc(NC(=O)NC3CCCCC3)c2O[C@@H]1CN(C)Cc1ccc(C(F)(F)F)cc1`, the cytotoxicity call was “active”.
As for `C[C@@H]1CCCCO[C@H](CN(C)C(=O)CCC(F)(F)F)[C@H](C)CN([C@H](C)CO)C(=O)c2cc(NS(=O)(=O)c3ccccc3)ccc2O1`, the entry is “inactive”; as for `O=C(O)Cn1c(=O)oc2ccccc21`, “inactive”; as for `C[C@@H]1CN([C@@H](C)CO)C(=O)c2cc(NC(=O)CCC(F)(F)F)ccc2O[C@@H](C)CCCCO[C@@H]1CN(C)C(=O)Nc1cccc2ccccc12`, “inactive”.
Regarding `C[C@@H]1CN([C@@H](C)CO)C(=O)Cc2cc(NS(=O)(=O)c3ccc(F)cc3)ccc2O[C@H]1CN(C)CC1CC1`, the cytotoxicity call is “inactive”.
Consider `C[C@@H]1CN([C@H](C)CO)C(=O)c2cc(NC(=O)Nc3ccc4c(c3)OCO4)ccc2O[C@@H](C)CCCCO[C@H]1CN(C)Cc1ccc(Cl)c(Cl)c1`, for which the cytotoxicity call was “active”.
For `COc1ccc(S(=O)(=O)Nc2cccc3c2O[C@@H](CN(C)S(=O)(=O)c2ccccc2)[C@H](C)CN([C@H](C)CO)C3=O)cc1`, the cytotoxicity call was “inactive”.
For the compound `O=C(O)CC(O)(CC(=O)O)C(=O)O` [listing 2 of 2 here], the cytotoxicity call was “inactive”.
For `Cc1ccc(S[C@]2(C(=O)NC(C)C)CC(=O)N(Cc3ccccc3Cl)[C@@H]2c2ccc(CO)cc2I)cc1`, the cytotoxicity call was “inactive”.
For the compound `C[C@H](CO)N1C[C@H](C)[C@@H](CN(C)S(=O)(=O)c2ccccc2F)Oc2cc(C#Cc3cccc(F)c3)ccc2S1(=O)=O`, the cytotoxicity call was “inactive”.
Consider `C[C@H]1CCCCO[C@@H](CN(C)Cc2ccc3c(c2)OCO3)[C@@H](C)CN([C@@H](C)CO)C(=O)c2cc(NC(=O)Nc3ccc(F)cc3)ccc2O1`, for which the cytotoxicity call was “inactive”.
For `Nc1cc(F)ccc1CO`, the cytotoxicity call is “inactive”.
In the case of `CC(C)[C@H](NC(=O)[C@H](C)N(C)C)C(=O)N1CC[C@@H]2Oc3ccc(cc3)/C=C\NC(=O)[C@H](Cc3ccccc3)NC(=O)[C@H]21`, the cytotoxicity call is “inactive”.
As to `C[C@H](CO)N1C[C@H](C)[C@H](CN(C)Cc2ccc(-c3ccccc3)cc2)Oc2ccc(NC(=O)Nc3ccc(F)cc3)cc2CC1=O`, the cytotoxicity call is “active”.
Turning to `COc1cc(C=CC(N)=O)cc(OC)c1OC`, the cytotoxicity call is “active”.
With `COc1ccc(S(=O)(=O)N(C)C[C@@H]2OCCCC[C@@H](C)Oc3ccc(NC(=O)CCC(F)(F)F)cc3C(=O)N([C@@H](C)CO)C[C@@H]2C)cc1`, the cytotoxicity call was “inactive”.
Take `COC(=O)[C@@H](NC(=O)Cn1cc(CCC(=O)NO)nn1)c1ccccc1`: the cytotoxicity call is “inactive”.
For `O=C1OC(c2cc(I)c(O)c(I)c2)(c2cc(I)c(O)c(I)c2)c2ccccc21`, the cytotoxicity call is “inactive”.
Turning to `COc1cc2c(cc1OC)C(=O)OC2`, the cytotoxicity call is “inactive”.
With `C[C@H]1CN([C@@H](C)CO)C(=O)c2cc(NC(=O)Cn3cnnn3)ccc2O[C@@H]1CN(C)S(=O)(=O)c1ccc(F)cc1`, the cytotoxicity call was “inactive”.
Take `C[C@H](CO)N1C[C@H](C)[C@@H](CN(C)S(=O)(=O)c2cn(C)cn2)Oc2ccc(NC(=O)Nc3ccccc3)cc2CC1=O`: the cytotoxicity call was “inactive”.
`Cc1noc(C)c1NC(=O)N(C)C[C@@H]1Oc2c(NC(=O)NC(C)C)cccc2C(=O)N([C@@H](C)CO)C[C@@H]1C`: the cytotoxicity call is “inactive”.
For the compound `C[C@H]1CCCCO[C@H](CN(C)S(=O)(=O)c2ccc(F)cc2)[C@@H](C)CN([C@@H](C)CO)C(=O)c2cc(NC(=O)Cc3ccccc3)ccc2O1`, the cytotoxicity call is “inactive”.
In the case of `C[C@@H]1CN([C@@H](C)CO)C(=O)c2cc(NC(=O)Nc3ccc(C(F)(F)F)cc3)ccc2O[C@@H](C)CCCCO[C@@H]1CN(C)Cc1ccc2c(c1)OCO2`, the cytotoxicity call was “inactive”.
Regarding `C[C@H](CO)N1C[C@H](C)[C@H](CN(C)C(=O)Nc2cccc(C(F)(F)F)c2)OCc2ccccc2-c2c(n(C)c3ccccc23)C1=O`, the cytotoxicity call was “inactive”.
As for `C[C@H](CO)N1C[C@H](C)[C@@H](CN(C)C(=O)Nc2cccc(F)c2)OCc2ccccc2-c2ccccc2C1=O`, the cytotoxicity call was “inactive”.
The value for `C[C@H](CO)N1C[C@H](C)[C@H](CN(C)C(=O)CN(C)C)Oc2ncc(C#CC(C)(C)O)cc2C1=O` was “inactive”.
